# Assay results: the supplement of paper PMC9262897, “Low-cost anti-mycobacterial drug discovery using engineered E. coli” (Nature Communications, 2022)
# Where a name gives a salt, the structure may show the parent alone. ± gives the standard deviation of the averaged measurements.
# Test system: E. coli TESEC Mtb DapB
# Experiment: growth (OD600 after 10 h); higher = more growth (less inhibition)
# Conditions: arabinose induction (level): High; compound 0.1 mM; raw OD600 reference: median of DMSO wells […], cell-free background 0.041
# Method: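 TESEC E. coli strains in which the native enzyme is deleted and replaced by arabinose-inducible Mtb Asd, DapB, CysH or TrpD, each grown in its selective medium. Strains were screened against the Prestwick library at 0.1 mM and 1% DMSO in 384-well format at low and high arabinose induction. Growth is read as OD600 after 10 h in triplicate.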
row,SMILES,growth
1,O=C1c2ccccc2C(=O)C1c1ccccc1 [Phenindione],0.194 ± 0.0095
2,CC(C)NC(=N)NC(=N)Nc1ccc(Cl)cc1 [Proguanil hydrochloride],0.207 ± 0.03
3,Cc1[nH]cnc1CN1CCc2c(c3ccccc3n2C)C1=O [Alosetron hydrochloride],0.196 ± 0.017
4,O=c1cc(-c2ccc(O)c(O)c2)oc2cc(O)cc(O)c12 [Luteolin],0.0614 ± 0.0012
5,O=C1OC(CN2CCOCC2)CN1/N=C/c1ccc([N+](=O)[O-])o1 (centres undefined) [Furaltadone hydrochloride],0.0577 ± 0.0081
6,O=C(c1ccc(OCCN2CCCCC2)cc1)c1c(-c2ccc(O)cc2)sc2cc(O)ccc12 [Raloxifene hydrochloride],0.0658 ± 0.014
7,CNS(=O)(=O)Cc1ccc2[nH]cc(CCN(C)C)c2c1 [Sumatriptan succinate],0.206 ± 0.018
8,Cc1ccc(C)c(OCCCC(C)(C)C(=O)O)c1 [Gemfibrozil],0.161 ± 0.029
9,O=C(NCC(O)CO)c1c(I)c(C(=O)NCC(O)CO)c(I)c(N(CCO)C(=O)CO)c1I (centres undefined) [Ioversol],0.202 ± 0.015
10,CN(C)CCOC(c1ccc(Cl)cc1)c1ccccn1 (centres undefined) [Carbinoxamine maleate salt],0.193 ± 0.01
11,C=CCSCC1Nc2cc(Cl)c(S(N)(=O)=O)cc2S(=O)(=O)N1 (centres undefined) [Althiazide],0.209 ± 0.0088
12,CC(=O)OCC(=O)[C@@]1(O)[C@H](C)C[C@H]2[C@@H]3CCC4=CC(=O)C=C[C@]4(C)[C@@]3(F)[C@@H](O)C[C@@]21C [Dexamethasone acetate],0.171 ± 0.017
13,CC(C)(C)NCC(O)c1ccc(O)c(CO)c1 (centres undefined) [Salbutamol],0.215 ± 0.015
14,"CC(C)NCC(O)c1cc(O)cc(O)c1 (centres undefined) [Metaproterenol sulfate, orciprenaline sulfate]",0.177 ± 0.013
15,CN(CCOc1ccc(NS(C)(=O)=O)cc1)CCc1ccc(NS(C)(=O)=O)cc1 [Dofetilide],0.229 ± 0.041
16,N=c1nc(N2CCCCC2)cc(N)n1O [Minoxidil],0.18 ± 0.0054
17,Clc1ccccc1C(c1ccccc1)(c1ccccc1)n1ccnc1 [Clotrimazole],0.0469 ± 0.0008
18,CC(=O)Oc1ccccc1C(=O)Nc1ncc([N+](=O)[O-])s1 [Nitazoxanide],0.0545 ± 0.0006
19,CCOc1ccccc1OC(c1ccccc1)C1CNCCO1 (centres undefined) [Reboxetine mesylate],0.15 ± 0.0036
20,NC(=O)c1cc[n+](CC2=C(C(=O)[O-])N3C(=O)[C@@H](NC(=O)[C@@H](c4ccccc4)S(=O)(=O)O)[C@H]3SC2)cc1 [Cefsulodin sodium salt],0.211 ± 0.013
21,CC(C)(C)NC(=O)[C@@H]1C[C@@H]2CCCC[C@@H]2CN1C[C@@H](O)[C@H](Cc1ccccc1)NC(=O)[C@H](CC(N)=O)NC(=O)c1ccc2ccccc2n1 [Saquinavir mesylate],0.05287 ± 0.00045
22,CCCCOC(=O)c1ccc(O)cc1 [Butylparaben],0.175 ± 0.011
23,Cc1cn[nH]c1 [Fomepizole],0.193 ± 0.014
24,NC1CCN(c2nc3c(cc2F)c(=O)c(C(=O)O)cn3-c2ccc(F)cc2F)C1 (centres undefined) [Tosufloxacin hydrochloride],0.05407 ± 0.0005
25,CN(C)CCN1C(=O)c2ccccc2N(C)c2ccccc21 [Dibenzepine hydrochloride],0.165 ± 0.012
26,Nc1nc(NC2CC2)c2ncn([C@H]3C=C[C@@H](CO)C3)c2n1 [Abacavir Sulfate],0.183 ± 0.018
27,O=C(NCCN1CCOCC1)c1ccc(Cl)cc1 [Moclobemide],0.191 ± 0.0078
28,CC(C)C[C@H](NC(=O)[C@@H](O)[C@H](N)Cc1ccccc1)C(=O)O [Ubenimex],0.192 ± 0.017
29,CC(C(=O)O)c1ccc(-c2ccccc2)c(F)c1 (centres undefined) [Flurbiprofen],0.208 ± 0.0072
